The text below walks through data of PubChem BioAssay (EPA / NIEHS).

Several values for one entry are separate records, joined by “and”; a condition that tells them apart may be missing. Identical values can stand only once. Records with an inconclusive call do not appear. A structure can be active in one record and inactive in another. Activity calls are given as the source filed them. The calls were made as follows, unless noted: active = hit-call score of the fitted dose curve at least 0.9, where 1 is the maximum; inconclusive = response in the unintended direction; inactive = score below 0.9.

For assay [1], the target named is Retinoic acid receptor RXR-alpha (Homo sapiens) (UniProt P19793). Kind of assay: OT_NURR1_NURR1RXRa_0480: Odyssey Thera (OT) 8-hour HEK293T Protein Complementation Assay for Nurr1/retinoid X receptor (RXR) (AID 2283385). The method in brief: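 Read-out: fluorescence from protein-fragment complementation between Nurr1 and RXRα in human HEK293T cells, 8 h after dosing. DMSO served as negative control; increased signal counted as activity.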
Sequence of Retinoic acid receptor RXR-alpha (Homo sapiens) (P19793 whole entry, looked up, the tested form may be a part): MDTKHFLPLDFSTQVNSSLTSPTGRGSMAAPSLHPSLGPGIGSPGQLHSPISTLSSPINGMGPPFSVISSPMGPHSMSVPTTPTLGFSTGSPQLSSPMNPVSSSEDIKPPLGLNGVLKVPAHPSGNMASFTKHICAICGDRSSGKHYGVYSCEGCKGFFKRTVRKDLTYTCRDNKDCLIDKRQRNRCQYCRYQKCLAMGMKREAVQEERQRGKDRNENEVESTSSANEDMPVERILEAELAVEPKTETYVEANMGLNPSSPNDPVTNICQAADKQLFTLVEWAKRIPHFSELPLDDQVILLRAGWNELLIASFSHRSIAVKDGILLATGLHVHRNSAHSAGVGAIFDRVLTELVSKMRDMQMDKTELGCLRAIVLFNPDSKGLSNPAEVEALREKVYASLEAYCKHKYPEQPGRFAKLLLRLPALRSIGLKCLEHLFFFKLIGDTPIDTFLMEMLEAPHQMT

For assay [2] the target is unchanged. Kind of assay: OT_NURR1_NURR1RXRa_1440: Odyssey Thera (OT) 24-hour HEK293T Protein Complementation Assay for Nurr1/retinoid X receptor (RXR) (AID 2283386). The method in brief:
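Fluorescence PCA read-out; HEK293T; 24 h post-dose; bait/prey fused to reporter fragments; gain-of-signal fit vs DMSO negative control.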

In assay [3] the target is Peroxisome proliferator-activated receptor gamma (Homo sapiens) (UniProt P37231). Description: OT_PPARg_PPARgSRC1_0480: Odyssey Thera (OT) 8-hour Protein-Complementation Assay for Peroxisome Proliferator-activated Receptor Gamma / SRC-1 Co-activator (AID 2283387). The method in brief:
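HEK293T transiently transfected with PPARg and SRC-1 fused to Venus YFP fragments, compounds 8 h at 37C. Fixed, Draq5-stained cells imaged; nuclear/cytoplasmic 488 nm fluorescence ratio over at least 350 cells per image; gain fitted versus DMSO.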

The target is the same in assay [4]. Description: OT_PPARg_PPARgSRC1_1440: Odyssey Thera (OT) 24-hour Protein-Complementation Assay for Peroxisome Proliferator-activated Receptor Gamma/ SRC-1 Co-activator (AID 2283388). The method in brief: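 HEK293T transiently transfected with PPARg/SRC-1 split-Venus YFP fusions 48 h before dosing, then treated 24 h at 37C. Fixed cells imaged; nuclear/cytoplasmic 488 nm fluorescence ratio, gain of signal versus DMSO.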

Read-out in assay [5]: Tumor necrosis factor receptor superfamily member 6 (Homo sapiens) (UniProt P25445)
Description: LTEA_HepaRG_FAS: Life Technologies and Expression Analysis (LTEA) Assay for Fas cell surface death receptor (FAS) using HepaRG (AID 2283447; active = hit-call score of the fitted dose curve at least 0.9, where 1 is the maximum; inactive = score below 0.9). Conditions: mRNA level, 48 h; actives raise or lower the signal. The essentials: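 Differentiated human HepaRG cells, pre-cultured 48 h, were exposed in duplicate for 48 h to 8-point half-log concentrations (top 100 uM, 0.5% DMSO) in serum-free induction medium; FAS mRNA measured by qRT-PCR, normalized to ACTB/GAPDH/POLR2A, bidirectional fit versus DMSO.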

Read-out in assay [6]: Fatty acid synthase (Homo sapiens) (UniProt P49327)
Description: LTEA_HepaRG_FASN: Life Technologies and Expression Analysis (LTEA) Assay for Fatty Acid Synthase (FASN) using HepaRG (AID 2283448; active = hit-call score of the fitted dose curve at least 0.9, where 1 is the maximum; inactive = score below 0.9). Conditions: mRNA level, 48 h; actives raise or lower the signal. The essentials:
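HepaRG, 48 h exposure, 8-pt half-log series top 100 uM, 0.5% DMSO vehicle, duplicates. Readout: FASN transcript by Fluidigm qRT-PCR; housekeeping-normalized; bidirectional curve fit vs DMSO baseline.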

Read-out in assay [7]: Cyclin D2 (CCND2), CCND2 (gene 894)
Description: LTEA_HepaRG_CCND2: Life Technologies and Expression Analysis (LTEA) Assay for Cyclin D2 (CCND2) using HepaRG (AID 2283449; active = hit-call score of the fitted dose curve at least 0.9, where 1 is the maximum; inactive = score below 0.9;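 also: CCND2 transcript measured by TaqMan qRT-PCR and normalised to three housekeeping genes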). The note with it: mRNA level, 48 h; actives raise or lower the signal. The method in brief: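 In this HepaRG study, an eight-point concentration series (max 100 uM, 0.5% DMSO) is applied for 48 h. CCND2 mRNA change is derived by qRT-PCR normalised to ACTB, GAPDH and POLR2A.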

Assay [8] concerns the target Estrogen receptor (Homo sapiens) (UniProt P03372). Description: OT_ERa_GFPERaERE_0480: Odyssey Thera (OT) 8-hour HeLa Transcription Induction Assay for Estrogen Receptor (AID 2283381; active = hit-call score of the fitted dose curve at least 0.9, where 1 is the maximum; inactive = score below 0.9). The method in brief:
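GFP-ERE reporter, HeLa, 8 h exposure. Readout: fluorescence microscopy, high-content image analysis. Fit direction positive vs DMSO negative control.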

The target is the same in assay [9]. Kind of assay: OT_ERa_GFPERaERE_0120: Odyssey Thera (OT) 2-hour HeLa Transcription Induction Assay for Estrogen Receptor (AID 2283382). The essentials:
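Fluorescence microscopy read-out: inducible fluorescent protein reporter in HeLa cells, imaged 2 h post-dose. Signal increase over DMSO negative control fitted as single primary endpoint via high content image analysis.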

Assay [10] in a line: CEETOX_H295R_11DCORT: CeeTox H295R High-throughput Steroidogenesis Assay for 11-Deoxycortisol (11DCORT) (AID 2283432; active = hit-call score of the fitted dose curve at least 0.9, where 1 is the maximum; inactive = score below 0.9). The note with it: actives raise or lower the signal. The method in brief:
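H295R cells prestimulated 48 h with 10 uM forskolin, then exposed 48 h to chemical in 0.1% DMSO. 11-Deoxycortisol in medium quantified by HPLC-MS/MS after MTBE extraction; bidirectional fit versus DMSO. MTT viability read in same wells.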

Assay [11] is described as follows: CEETOX_H295R_OHPREG: CeeTox H295R High-throughput Steroidogenesis Assay for OH-Pregnenolone (OHPREG) (AID 2283434; active = hit-call score of the fitted dose curve at least 0.9, where 1 is the maximum; inactive = score below 0.9). Conditions: actives raise or lower the signal. The essentials: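 Readout: HPLC-MS/MS of 17alpha-hydroxypregnenolone in medium after 48 h chemical exposure of H295R cells pretreated with forskolin. Values fitted bidirectionally relative to DMSO; chemicals reducing viability to 20–70% were retested after 10-fold dilution.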

Assay [12] in a line: CEETOX_H295R_OHPROG: CeeTox H295R High-throughput Steroidogenesis Assay for OH-Progesterone (OHPROG) (AID 2283435; active = hit-call score of the fitted dose curve at least 0.9, where 1 is the maximum; inactive = score below 0.9;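 as to AC50: 17alpha-hydroxyprogesterone secreted into medium measured by HPLC-MS/MS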). Conditions: actives raise or lower the signal. The essentials:
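HPLC-MS/MS quantification of 17alpha-hydroxyprogesterone secreted by H295R cells after 48 h chemical exposure, following 48 h 10 uM forskolin prestimulation. Gain or loss of signal fitted relative to DMSO. Viability checked by MTT in the same wells.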

Assay [13] can be described thus: CEETOX_H295R_CORTISOL: CeeTox H295R High-throughput Steroidogenesis Assay for Cortisol (AID 2283438; active = hit-call score of the fitted dose curve at least 0.9, where 1 is the maximum; inactive = score below 0.9;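 also: cortisol secreted into medium quantified by LC-MS/MS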). Conditions: actives raise or lower the signal. The essentials: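 Read-out: cortisol in culture medium by reverse-phase C18 HPLC with ESI-positive tandem MS, after MTBE liquid-liquid extraction. Cells: human adrenal H295R, forskolin-primed (10 uM, 48 h) before 48 h chemical exposure in 0.1% DMSO.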

Assay [14] can be described thus: CEETOX_H295R_DOC: CeeTox H295R High-throughput Steroidogenesis Assay for DOC (AID 2283439; active = hit-call score of the fitted dose curve at least 0.9, where 1 is the maximum; inactive = score below 0.9). The note with it: actives raise or lower the signal. The essentials: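 Human adrenocortical H295R cells, passages up to 10, received 10 uM forskolin for 48 h before chemical addition. After another 48 h exposure in 0.1% DMSO, secreted DOC was measured by LC-MS/MS, with gain or loss fitted against DMSO controls.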

Assay [15] in a line: CEETOX_H295R_ESTRADIOL: CeeTox H295R High-throughput Steroidogenesis Assay for Estradiol (AID 2283440; active = hit-call score of the fitted dose curve at least 0.9, where 1 is the maximum; inactive = score below 0.9;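 also: estradiol secreted into medium quantified by LC-MS/MS after dansyl derivatisation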). Conditions: actives raise or lower the signal. The method in brief:
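H295R cells pre-stimulated 48 h with 10 uM forskolin, then exposed 48 h to chemical in 0.1% DMSO. Medium estradiol quantified by MTBE extraction, dansyl derivatisation and HPLC-MS/MS; bidirectional fit versus DMSO; MTT viability required >/=70%.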

Assay [16] in a line: CEETOX_H295R_ESTRONE: CeeTox H295R High-throughput Steroidogenesis Assay for Estrone (AID 2283441; active = hit-call score of the fitted dose curve at least 0.9, where 1 is the maximum; inactive = score below 0.9;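 also: estrone secreted into medium measured by LC-MS/MS after dansyl derivatization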). The note with it: actives raise or lower the signal. The method in brief:
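Forskolin-stimulated H295R cells are treated 48 h with chemical, and estrone in the medium is measured by LC-MS/MS. Activity is fitted in both directions relative to DMSO controls, with chemicals diluted until MTT viability reaches at least 70%.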

Assay [17] in a line: CEETOX_H295R_PROG: CeeTox H295R High-throughput Steroidogenesis Assay for Progesterone (PROG) (AID 2283442; active = hit-call score of the fitted dose curve at least 0.9, where 1 is the maximum; inactive = score below 0.9). The note with it: actives raise or lower the signal. The method in brief: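 H295R adrenal cells prestimulated 48 h with 10 uM forskolin, then exposed 48 h to test chemical in 0.1% DMSO. Progesterone in medium quantified by HPLC-MS/MS after MTBE extraction; viability checked by MTT in same wells.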

Assay [18] is described as follows: CEETOX_H295R_ANDR: CeeTox H295R High-throughput Steroidogenesis Assay for Androstenedione (ANDR) (AID 2283436; active = hit-call score of the fitted dose curve at least 0.9, where 1 is the maximum; inactive = score below 0.9;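 also: human H295R adrenal cells exposed for 48 h with androstenedione measured in medium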). The note with it: actives raise or lower the signal. The essentials:
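Steroidogenesis in H295R adrenal cells after 48 h dosing; androstenedione quantified by LC-MS/MS, with DMSO as negative control and baseline for bidirectional curve fitting.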

Sequence of Peroxisome proliferator-activated receptor gamma (Homo sapiens) (P37231 whole entry, looked up, the tested form may be a part): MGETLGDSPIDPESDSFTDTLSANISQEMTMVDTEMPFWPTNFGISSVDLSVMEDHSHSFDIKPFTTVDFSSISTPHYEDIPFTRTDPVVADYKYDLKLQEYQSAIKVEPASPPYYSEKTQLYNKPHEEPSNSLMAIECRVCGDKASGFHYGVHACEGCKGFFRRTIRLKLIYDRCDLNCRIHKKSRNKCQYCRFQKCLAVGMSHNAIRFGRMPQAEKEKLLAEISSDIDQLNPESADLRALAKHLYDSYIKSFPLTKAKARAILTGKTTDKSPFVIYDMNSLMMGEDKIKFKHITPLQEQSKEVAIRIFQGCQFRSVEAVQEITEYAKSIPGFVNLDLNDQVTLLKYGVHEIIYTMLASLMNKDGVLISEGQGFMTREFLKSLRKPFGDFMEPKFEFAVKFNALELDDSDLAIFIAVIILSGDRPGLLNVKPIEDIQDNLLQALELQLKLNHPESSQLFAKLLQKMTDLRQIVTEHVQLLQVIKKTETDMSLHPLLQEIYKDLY
Sequence of Estrogen receptor (Homo sapiens) (P03372 whole entry, looked up): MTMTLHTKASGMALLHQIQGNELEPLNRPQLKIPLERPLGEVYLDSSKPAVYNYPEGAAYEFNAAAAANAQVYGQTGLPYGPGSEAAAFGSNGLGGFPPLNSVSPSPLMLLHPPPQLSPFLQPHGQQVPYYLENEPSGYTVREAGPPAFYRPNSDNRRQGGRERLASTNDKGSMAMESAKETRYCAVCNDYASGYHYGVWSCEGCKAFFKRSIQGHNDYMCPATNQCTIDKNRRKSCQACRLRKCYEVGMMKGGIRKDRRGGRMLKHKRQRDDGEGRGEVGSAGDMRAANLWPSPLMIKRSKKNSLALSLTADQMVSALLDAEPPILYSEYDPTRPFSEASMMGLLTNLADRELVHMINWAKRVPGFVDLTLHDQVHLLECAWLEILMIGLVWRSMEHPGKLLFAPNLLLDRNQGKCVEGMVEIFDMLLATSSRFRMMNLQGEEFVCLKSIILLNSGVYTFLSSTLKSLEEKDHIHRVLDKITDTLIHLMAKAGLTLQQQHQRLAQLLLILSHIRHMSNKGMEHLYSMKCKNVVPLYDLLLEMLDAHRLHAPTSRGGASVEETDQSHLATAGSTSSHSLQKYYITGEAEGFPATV
Sequence of Fatty acid synthase (Homo sapiens) (P49327 whole entry, looked up): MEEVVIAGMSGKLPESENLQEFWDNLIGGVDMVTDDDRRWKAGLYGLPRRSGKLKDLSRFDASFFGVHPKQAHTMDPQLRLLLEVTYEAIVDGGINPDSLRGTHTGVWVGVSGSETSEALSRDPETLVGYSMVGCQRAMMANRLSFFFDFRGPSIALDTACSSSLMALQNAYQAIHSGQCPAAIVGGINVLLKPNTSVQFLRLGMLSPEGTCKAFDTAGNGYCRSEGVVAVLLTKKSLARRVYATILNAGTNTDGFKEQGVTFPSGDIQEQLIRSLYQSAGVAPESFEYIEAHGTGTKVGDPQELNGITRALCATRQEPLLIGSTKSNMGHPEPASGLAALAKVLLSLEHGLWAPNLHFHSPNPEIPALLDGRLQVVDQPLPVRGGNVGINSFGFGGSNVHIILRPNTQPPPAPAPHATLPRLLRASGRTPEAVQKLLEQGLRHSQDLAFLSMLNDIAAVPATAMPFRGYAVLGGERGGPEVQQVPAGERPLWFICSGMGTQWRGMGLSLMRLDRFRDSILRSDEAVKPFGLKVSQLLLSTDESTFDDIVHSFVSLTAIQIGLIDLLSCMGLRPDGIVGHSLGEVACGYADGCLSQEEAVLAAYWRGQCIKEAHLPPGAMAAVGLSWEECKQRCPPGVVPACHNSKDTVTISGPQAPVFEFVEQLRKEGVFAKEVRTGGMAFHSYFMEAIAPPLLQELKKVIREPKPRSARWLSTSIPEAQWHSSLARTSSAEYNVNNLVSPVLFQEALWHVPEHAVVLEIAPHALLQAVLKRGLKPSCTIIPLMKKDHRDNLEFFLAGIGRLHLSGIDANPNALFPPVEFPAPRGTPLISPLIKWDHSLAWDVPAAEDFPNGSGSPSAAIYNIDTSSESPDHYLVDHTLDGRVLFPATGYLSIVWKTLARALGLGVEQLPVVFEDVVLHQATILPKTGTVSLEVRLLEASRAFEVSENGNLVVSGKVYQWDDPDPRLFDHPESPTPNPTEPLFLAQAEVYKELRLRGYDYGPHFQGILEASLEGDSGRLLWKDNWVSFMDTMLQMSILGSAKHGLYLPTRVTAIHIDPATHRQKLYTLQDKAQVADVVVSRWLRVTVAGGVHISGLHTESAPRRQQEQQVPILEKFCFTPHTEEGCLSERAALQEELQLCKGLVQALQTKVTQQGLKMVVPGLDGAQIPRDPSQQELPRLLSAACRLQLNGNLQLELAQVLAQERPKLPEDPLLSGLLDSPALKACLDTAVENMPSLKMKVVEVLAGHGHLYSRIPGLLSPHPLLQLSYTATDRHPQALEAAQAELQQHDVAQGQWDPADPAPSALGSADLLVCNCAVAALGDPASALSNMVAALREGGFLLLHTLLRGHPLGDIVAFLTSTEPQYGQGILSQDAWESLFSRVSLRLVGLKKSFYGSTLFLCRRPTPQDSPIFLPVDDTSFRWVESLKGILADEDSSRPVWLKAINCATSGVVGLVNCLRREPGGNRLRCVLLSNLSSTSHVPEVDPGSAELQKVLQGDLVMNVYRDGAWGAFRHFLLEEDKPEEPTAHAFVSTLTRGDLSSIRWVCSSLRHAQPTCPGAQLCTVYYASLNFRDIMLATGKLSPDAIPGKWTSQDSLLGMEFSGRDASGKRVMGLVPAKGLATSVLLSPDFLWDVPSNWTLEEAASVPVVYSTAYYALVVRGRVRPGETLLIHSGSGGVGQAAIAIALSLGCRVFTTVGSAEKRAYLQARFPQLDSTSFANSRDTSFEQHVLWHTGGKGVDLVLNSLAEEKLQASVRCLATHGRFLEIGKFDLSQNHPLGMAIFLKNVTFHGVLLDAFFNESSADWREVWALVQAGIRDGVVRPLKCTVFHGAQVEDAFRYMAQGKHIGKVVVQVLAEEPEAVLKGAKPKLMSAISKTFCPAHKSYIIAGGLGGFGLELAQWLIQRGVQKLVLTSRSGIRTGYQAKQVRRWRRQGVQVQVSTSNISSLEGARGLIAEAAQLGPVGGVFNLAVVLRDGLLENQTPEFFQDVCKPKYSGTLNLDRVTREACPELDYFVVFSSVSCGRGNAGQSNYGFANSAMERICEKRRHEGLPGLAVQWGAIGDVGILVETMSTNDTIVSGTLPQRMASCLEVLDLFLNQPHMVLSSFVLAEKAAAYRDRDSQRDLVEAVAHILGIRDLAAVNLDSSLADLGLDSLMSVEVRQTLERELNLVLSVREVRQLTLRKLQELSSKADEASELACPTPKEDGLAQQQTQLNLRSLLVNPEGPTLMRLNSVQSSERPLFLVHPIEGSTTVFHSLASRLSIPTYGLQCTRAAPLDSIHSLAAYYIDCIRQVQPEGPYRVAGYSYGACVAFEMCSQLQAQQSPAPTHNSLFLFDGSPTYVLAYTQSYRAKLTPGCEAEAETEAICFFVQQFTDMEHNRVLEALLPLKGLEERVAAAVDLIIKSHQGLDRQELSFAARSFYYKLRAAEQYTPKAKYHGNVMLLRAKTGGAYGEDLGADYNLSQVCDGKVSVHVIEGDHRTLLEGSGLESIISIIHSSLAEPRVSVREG

What is called AC50 is the midpoint of the concentration-response curve, whichever way the signal moves. For the compound `O=S(=O)(O)C(F)(F)C(F)(F)C(F)(F)C(F)(F)C(F)(F)C(F)(F)C(F)(F)C(F)(F)F`, the compound was classed as inactive in [1], in assay [2], in [3], in [4], in assay [5] and in assay [7]. In assay [6], the AC50 is 81.5 µM (active) and 71.8 µM (active) and 73.8 µM (active).

In the case of `CC1(C)C(C=C(Cl)Cl)C1C(=O)OC(C#N)c1ccc(F)c(Oc2ccccc2)c1` (configuration not stated), the compound was classed as inactive in assay [8], in assay [9], in [1], in assay [3], in [4] and in [10]. Besides, the result in assay [11], in assay [12], in assay [13], in assay [14], in assay [15] and in [16] was inactive. Moreover, the result in assay [17], in assay [5], in [6] and in assay [7] was inactive.

On to `CNC(=O)CSP(=S)(OC)OC`, for which the compound was called inactive in assay [8], in assay [9], in [1], in assay [2], in assay [3] and in assay [4]. Further, the compound was called inactive in [11], in assay [12], in assay [15], in assay [16], in [17] and in assay [5]. For the same compound, the compound was called inactive in assay [6] and in assay [7].

Take `CC(C)(C)C(O)C(Oc1ccc(Cl)cc1)n1cncn1` (configuration not stated): the outcome in assay [1], in assay [2], in [3], in [4], in assay [11] and in assay [12] was inactive. Moreover, the call in assay [17], in assay [5] and in [7] was inactive. Moreover, the AC50 was 18.3 µM (active) and 3.14 µM (active) and 3.31 µM (active) in [12]; 32.7 µM (active) and 50 µM (active) and 27.9 µM (active) in [6].

Regarding `CCC(C)(NC(=O)c1cc(Cl)c(C)c(Cl)c1)C(=O)CCl` (configuration not stated), the values for the AC50 in [8], in assay [9] and in [5] were 13.6 µM (active), 45 µM (active) and 92.4 µM (active), respectively. The outcome in [1], in [3], in [4], in assay [6] and in [7] was inactive.

For `C[C@H]1[C@H](c2ccc(Cl)cc2)SC(=O)N1C(=O)NC1CCCCC1`, the compound was classed as inactive in [8], in assay [9], in assay [2], in [3], in [4] and in assay [10]. The compound was called inactive in assay [11], in assay [12], in assay [18], in [13], in assay [14] and in [15]. Besides, the call in [16], in assay [17] and in assay [6] was inactive. Moreover, the AC50 in assay [5] is 90.5 µM (active).
